The text below walks through data of PubChem BioAssay AID743201 (The Scripps Research Institute Molecular Screening Center, 2013).

In all, about 1,500 compounds went through this assay and about 420 (28%) were called active. No stated cut-off is given here; in the data, active means inhibition above about 9.5%; inactive means the rest. Not all results are given here.

The nature of the test: LD9 cell viability loss – luminescence, high throughput, cytotoxicity control for cell surface PrPc inhibitor project (AID 743201). Particulars: LD9 cells cytotoxicity, at 13.8 µM, stronger effect = higher value.
Regarding `O=C(/C=C/c1ccc([N+](=O)[O-])o1)NNC(=O)c1ccc(F)cc1`, the inhibition (in general, the drop in the measured response relative to a control, in per cent) was 81% (active).

On to `Cc1nc(/N=C(\N)NC(=O)NC2CCCCC2)nc2ccccc12`, for which the inhibition was 13.3% (active). For `CCc1c(C)nc2cc(-c3cccs3)[nH]n2c1=O` the value was -5.48% (inactive); for `Cc1cc2cc(CNC(=O)c3ccc(S(=O)(=O)N4CCOCC4)cc3)ccc2[nH]1`, -3.01% (inactive). For the compound `CC(=O)N1CCCc2cc(S(=O)(=O)N3CCCC(C(=O)NCc4ccc(Cl)cc4)C3)ccc21` (stereo not drawn), the inhibition is 4.27% (inactive). For the compound `CC(=O)c1sc2nc(SCC(=O)N3CCCCC3)[nH]c(=O)c2c1C`, the inhibition is -4.99% (inactive).

As to `CCCCCCCCn1c2c(c(=N)c3c1CCC3)CCCC2`, the inhibition is 27.8% (active). For `COc1ccc(S(=O)(=O)N2CCOCC2)cc1NC(=O)CSc1ncnc2ccccc12` the value was -10% (inactive); for `COC(=O)Cc1[nH]n(-c2nc3ccccc3s2)c(=O)c1C(C)=Nc1ccc(OC)cc1`, -5.36% (inactive); for `CC(=O)Nc1cccc(OCC(=O)/C=C2\N(C)c3ccccc3C2(C)C)c1`, 13.8% (active). For `Cc1cc2ccccc2n1CCNC(=O)COc1ccc2ccccc2c1`, the inhibition was 3.16% (inactive). As for `COc1cc(-n2c(=S)[nH]c3ccc(C)cc3c2=O)c(Cl)cc1Cl`, the inhibition was -3.19% (inactive). For `CCCCC(=O)NC(c1ccc(OC)c(OC)c1)c1ccc2cccnc2c1O` (stereo not drawn) the value was 34.6% (active); for `CC1(C)Cc2ccccc2-c2[nH]c(=S)[nH]c(=O)c21`, 0.24% (inactive).

For `Cc1ccc(CSc2ccc(S(=O)(=O)N3CCCCC3)cn2)cc1`, the inhibition is -3.1% (inactive).

With `CN(C)CCNC(=O)c1ccc(Cl)c2cc3ccccc3nc12`, the inhibition is 62.4% (active). Take `CC(=O)c1nc(N2C(=O)C3CC=C(C)CC3C2=O)sc1C` (stereo not drawn): the inhibition is -5.65% (inactive). For `O=C(CC(O)(C(F)(F)F)C(F)(F)F)Nc1ccc(Cl)c(Cl)c1` the value was 59.4% (active); for `N#Cc1ccc(OCC(=O)Nc2nc(-c3ccccn3)cs2)cc1`, 6.29% (inactive); for `CCC(C)(O)C(=O)OC1C(=O)OC2CC3C(C)=CC(=O)C(O)C3(C)C3C4(O)OCC23C1C(C)C4O` (stereo not drawn), 31.5% (active). For `O=C(Nc1cccn(Cc2ccccc2Cl)c1=O)NC1CCCCC1` the value was -0.08% (inactive).

Turning to `O=C(c1ccc(F)cc1)c1cn(Cc2ccc(F)cc2)c2cc3c(cc2c1=O)OCCO3`, the inhibition was 0.17% (inactive). For `Cc1cccc(CS(=O)(=O)c2ncc(Cl)c(C(=O)Nc3ccc(F)cc3)n2)c1` the value was 97.1% (active); for `Cn1c(=S)sc2ccc3ccccc3c21`, -9.96% (inactive). For `O=C(Nc1ccc(C2CC2(Cl)Cl)cc1)c1cccc([N+](=O)[O-])c1` (stereo not drawn) the value was 22.1% (active); for `Cc1[nH]n(-c2ccccc2)c(=O)c1/C=N/NC(=O)c1ccoc1C`, 21.3% (active); for `CC(=O)N1c2ccc(S(=O)(=O)N3CCCC(C(=O)Nc4cccc(F)c4)C3)cc2CC1C` (stereo not drawn), 10.8% (active).

`O=C(COC(=O)c1ccccc1SCC(=O)NC1CCCCC1)NC1CCCCC1`: the inhibition was -4.15% (inactive). In the case of `O=C1CCCC2=C1C(c1cccs1)n1nc(SCc3ccccc3)nc1N2` (stereo not drawn), the inhibition was -3.22% (inactive).

`CCc1nc(SCC(=O)NNC(=O)c2ccc(C)cc2)c2ccccc2n1`: the inhibition is -9.92% (inactive). For `Cc1ccnc(NC(=O)C2CCN(S(=O)(=O)c3c(C)c(C)cc(C)c3C)CC2)c1` the value was -5.26% (inactive); for `COc1ccc(C(=O)Nc2nc(-c3ccc(S(=O)(=O)N4CCOCC4)cc3)cs2)cc1`, 24.7% (active). For `CCCCCCCCCCCCn1ccc(=N)cc1` the value was 33.6% (active); for `Cc1ccc(Oc2cnn(-c3ccccc3)c(=O)c2Br)cc1`, -5.84% (inactive). For `Cc1cccc(NC(=O)c2nc(S(=O)(=O)Cc3ccccc3)ncc2Cl)c1` the value was 88.2% (active); for `COc1ccc(OC)c(NC(=O)c2cc(-c3cc(F)ccc3OCC3CCCO3)n[nH]2)c1` (stereo not drawn), 6.36% (inactive). For `N#C/C=C1\Sc2ccccc2C(=O)N1CC(=O)N1CCN(S(=O)(=O)c2ccccc2)CC1`, the inhibition is -0.34% (inactive). For `NC(=O)C1CCN(Cc2nc3c(Br)cc(Br)cc3c(=O)[nH]2)CC1` the value was -0.26% (inactive); for `O=C(Cc1ccccc1)Nc1cccc(NC(=O)c2ccccc2)c1`, -4% (inactive). With `O=C(Oc1ccccc1)Oc1ccc2c(c1)oc(=O)c1ccccc12`, the inhibition is -2.43% (inactive).

As for `CO[C@H]([C@H](C)/C=C/N(C)C=O)[C@@H](C)C(=O)CC[C@H](C)[C@H](O)[C@H](C)[C@H]1OC(=O)/C=C/C(C)=C/[C@H](O)[C@H](OC)C[C@@H]2C=CC[C@@H](C[C@H](OC)[C@@]3(CO3)[C@@H](OC)C[C@@H](OC)[C@@H]1C)O2`, the inhibition was 22.6% (active).

Turning to `CCCOc1ccc(C2C(C(=O)c3ccc(C)o3)=C(O)C(=O)N2CCCn2ccnc2)cc1` (stereo not drawn), the inhibition was -8.43% (inactive). For `CCCCNc1c(-c2cccc(Sc3ccc(OC)cc3)c2)nc2ccccn12` the value was 17.3% (active); for `COC(=O)CSc1nc(C2CC2)nc2ccccc12`, 2.09% (inactive). For `O=c1[nH]cccc1-c1nc2ccccc2n1Cc1ccc(Cl)cc1`, the inhibition was 18% (active). For `CCOC(=O)c1c(C)[nH]c(=S)c(C#N)c1-c1ccccc1` the value was -0.71% (inactive); for `Cc1ccc(CNC(=O)Nc2nnc([C@H]3C[C@H](O)[C@@H](CO)O3)s2)cc1`, -1.07% (inactive). For `COc1cccc2sc3cc(NCC[C@@H]4CCCN4C)ccc3c(=O)c12` the value was 3.87% (inactive); for `O=C(Nc1ccc(N2CCN(C(=O)c3ccccc3)CC2)c(Cl)c1)c1cccnc1`, 10.4% (active). As to `CCCc1nc(SCC(=O)Nc2ccc(S(=O)(=O)N(C)C)cc2)c2ccccc2n1`, the inhibition was 11.4% (active). Turning to `FC(F)(F)c1cccc(NC(=S)OC2CCC23CCC(c2ccccc2)CC3)c1` (stereo not drawn), the inhibition is 6.03% (inactive). `C=CCNC(=O)CSc1nc2scc(-c3ccco3)c2c(=O)n1CC=C`: the inhibition is -1.71% (inactive).

Consider `O=C(NC(Nc1nc2ccc([N+](=O)[O-])cc2s1)(C(F)(F)F)C(F)(F)F)c1ccccc1`, for which the inhibition is 60.2% (active). Consider `CCOC(=O)c1c(-c2ccccc2)oc2cc(Br)c(O)cc12`, for which the inhibition is -6.88% (inactive).

Turning to `N#Cc1c(-c2cccs2)nc(SCC(=O)c2ccc(Br)cc2)[nH]c1=O`, the inhibition was -2.36% (inactive). Consider `COc1ccc2c(Cl)c(-c3nnco3)sc2c1`, for which the inhibition is 0.91% (inactive). Consider `Cc1ccc(NC(=O)c2sc3nc(N)c(C#N)cc3c2N)cc1`, for which the inhibition is 14.7% (active). For `Cc1ccsc1C(=O)OCC(=O)Nc1cccc(F)c1`, the inhibition is -2.87% (inactive). In the case of `Fc1ccc2[nH]c3c(N4CCSCC4)ncnc3c2c1`, the inhibition is 49.1% (active). For `CN1/C(=C\C(=O)c2oc3ccccc3c2N)C(C)(C)c2ccccc21` the value was 7.55% (inactive); for `CC(=O)N1CCCc2cc(S(=O)(=O)N3CCCC(C(=O)N4CCN(c5cccc(Cl)c5)CC4)C3)ccc21` (stereo not drawn), 24.1% (active); for `Cc1sc2ncnc(SCC(=O)Nc3ccc(CN4CCCC4)cc3)c2c1C`, 4.39% (inactive).

For the compound `COc1ccc(NC(=O)COC(=O)CNC(=O)C2CCCCC2)cc1`, the inhibition was -1.65% (inactive).
